# Results as given in PubChem BioAssay (EPA / NIEHS).
# Activity calls are given as the source filed them. Rule for the calls: active = hit-call score of the fitted dose curve at least 0.9, where 1 is the maximum; inactive = score below 0.9.
# How the values were obtained:
# [1] = target: Bile acid receptor (Homo sapiens) (UniProt Q96RI1); assay: ATG_IR1_CIS: Attagene CIS-FACTORIAL HepG2 Assay for human Nuclear Receptor Subfamily 1 Group H Member 4 (NR1H4), IR1 submotif (AID 2282946); conditions: IR1 reporter transcription, actives raise or lower the signal
# Outline: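 Fluorescence of capillary-separated, HpaI-digested RT-PCR reporter products gave IR1-element mRNA induction in HepG2 cells 24 h after dosing. Endogenous transcription factors drove the cis-regulated reporters; activity was fitted bidirectionally against DMSO.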
# [2] = ATG_GRE_CIS: Attagene CIS-FACTORIAL HepG2 Assay for human Glucocorticoid Response Elements (GRE) (AID 2282947); conditions: HepG2 GRE cis-reporter, Attagene multiplex mRNA; actives raise or lower the signal
# Outline: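 Fluorescence intensity of reporter-specific cDNA fragments, separated by capillary electrophoresis, provides the signal. Constructs carry cis-regulating promoters in transiently transfected HepG2 liver cells; 24 h incubation; fitting is bidirectional against DMSO.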
# [3] = ATG_ISRE_CIS: Attagene CIS-FACTORIAL HepG2 Assay for human Interferon Regulatory Factor 1 (IRF1) binding to an Interferon-Stimulated Response Element (ISRE) (AID 2282948); conditions: HepG2 ISRE cis-reporter (Attagene), mRNA transcription readout; actives raise or lower the signal
# Outline: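 Uses HepG2 liver cells transfected with cis-regulated reporters and measures mRNA 24 h post-dosing through RT-PCR, primer-extension labelling and capillary electrophoresis, with DMSO as negative control.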
# [4] = ATG_M_32_CIS: Attagene CIS-FACTORIAL HepG2 Assay for M32 Transcription Factor (Internal Marker) (AID 2282949); conditions: HepG2 Attagene cis-factorial M32 reporter, mRNA; actives raise or lower the signal;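 note: background control marker of the multiplexed CIS panel rather than a real target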
# Outline: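 HepG2 transfectants (cis-regulated reporter transcription units) dosed 24 h. Reporter mRNA by RT-PCR plus CE, analysed as gain or loss relative to DMSO.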
# [5] = ATG_M_06_CIS: Attagene CIS-FACTORIAL HepG2 Assay for M06 Transcription Factor (Internal Marker) (AID 2282950); conditions: HepG2 Attagene CIS-FACTORIAL M06 internal marker reporter; actives raise or lower the signal
# Outline: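 Cells (HepG2, transiently carrying cis-driven reporter units) receive chemical for 24 h before RNA isolation. Reporter cDNA is PCR-amplified, FAM-labelled by primer extension, HpaI-digested and sized on a capillary analyser.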
# [6] = target: Hypoxia-inducible factor 1-alpha (Homo sapiens) (UniProt Q16665); assay: ATG_HIF1a_CIS: Attagene CIS-FACTORIAL HepG2 Assay for human Hypoxia Inducible Factor 1 (HIF1A) (AID 2282951); conditions: HepG2 Attagene cis-factorial HIF1a reporter transcription; actives raise or lower the signal
# Outline: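 HepG2, transient cis-reporter library, 24 h dosing. RNA → RT (oligo dT) → PCR → 6-FAM primer extension → HpaI → CE. Bidirectional curve fit vs DMSO.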
# [7] = target: Hepatocyte nuclear factor 6 (Homo sapiens) (UniProt Q9UBC0); assay: ATG_HNF6_CIS: Attagene CIS-FACTORIAL HepG2 Assay for human Hepatocyte Nuclear Factor 6 (HNF6) (AID 2282952); conditions: HepG2 Attagene cis-factorial HNF6 reporter transcription; actives raise or lower the signal
# Outline: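 Using cis-element reporters in HepG2 liver cells, the assay tracks endogenous factor-driven transcription 24 h post-dosing. Signal comes from 6-FAM-labelled, HpaI-digested RT-PCR fragments, with gain or loss scored against DMSO.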
# [8] = target: Heat shock factor protein 1 (Homo sapiens) (UniProt Q00613); assay: ATG_HSE_CIS: Attagene CIS-FACTORIAL HepG2 Assay for human Heat Shock Transcription Factor 1 (HSE) (AID 2282953); conditions: HepG2 HSE cis-reporter, Attagene RNA transcription; actives raise or lower the signal
# Outline: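 Liver-derived HepG2 cells carry transiently introduced multiple reporter units governed by cis promoters. Reporter RNA measured 24 h post-dose through reverse transcription, PCR amplification, fluorescent labelling and capillary electrophoresis, normalised to DMSO.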
# [9] = ATG_MRE_CIS: Attagene CIS-FACTORIAL HepG2 Assay for human Metal Responsive Element (MRE) (AID 2282954); conditions: HepG2 MRE cis-reporter transcription, Attagene multiplex; actives raise or lower the signal
# Outline: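 Measured here is mRNA induction from an MRE cis-element reporter in HepG2 after 24 h, quantified by fluorescence of labelled RT-PCR products on capillary electrophoresis; gain- and loss-of-signal fits use DMSO as baseline.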
# [10] = ATG_PBREM_CIS: Attagene CIS-FACTORIAL HepG2 Assay for human Phenobarbital-responsive Enhancer Module (PBREM) (AID 2282955); conditions: HepG2 PBREM cis-reporter, Attagene multiplexed transcription; actives raise or lower the signal
# Outline: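 HepG2, transient MRTU transfection, 24 h dosing; RNA → oligo(dT) RT → PCR → 6-FAM extension → HpaI → CE. Bidirectional fit vs DMSO.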
# [11] = target: Paired box protein Pax-6 (Homo sapiens) (UniProt P26367); assay: ATG_Pax6_CIS: Attagene CIS-FACTORIAL HepG2 Assay for human Paired Box 6 (PAX6) (AID 2282956); conditions: HepG2 CIS-FACTORIAL PAX6 reporter transcription, RNA readout; actives raise or lower the signal
# Outline: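 DMSO-referenced bidirectional fits of reporter mRNA fluorescence; HepG2 with transient cis-promoter MRTUs, 24 h post-dose, RT-PCR plus capillary electrophoresis detection.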
# [12] = ATG_PXRE_CIS: Attagene CIS-FACTORIAL HepG2 Assay for human Pregnane X Receptor Element (PXRE) (AID 2282957); conditions: HepG2 Attagene CIS-FACTORIAL PXRE reporter, mRNA; actives raise or lower the signal
# Outline: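 Using HepG2 transfected with multiple reporter transcription units, endogenous factor-driven transcription was scored as reporter mRNA after 24 h exposure.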
# [13] = ATG_PPRE_CIS: Attagene CIS-FACTORIAL HepG2 Assay for human Peroxisome Proliferator-activated Response Element (PPRE) (AID 2282958); conditions: HepG2 PPRE cis-element reporter, Attagene transcription factor profiling; actives raise or lower the signal
# Outline: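 Transcript-level reporter induction in transfected HepG2 cells after 24 h chemical exposure, quantified by fluorescence from RT-PCR products separated by capillary electrophoresis.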
# [14] = ATG_RORE_CIS: Attagene CIS-FACTORIAL HepG2 Assay for human RAR-related Orphan Receptor Element (RORE) (AID 2282959); conditions: HepG2 Attagene cis-factorial RORE reporter, mRNA; actives raise or lower the signal
# Outline: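 Multiplexed reporter assay measuring mRNA induction from a cis promoter element in transiently transfected HepG2 cells after 24 h treatment. Detection via RT-PCR and capillary electrophoresis fluorescence; DMSO serves as baseline.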
# [15] = ATG_Sox_CIS: Attagene CIS-FACTORIAL HepG2 Assay for human SRY-box transcription factor (SOX) (AID 2282960); conditions: HepG2 Attagene cis-factorial SOX reporter, mRNA; actives raise or lower the signal
# Outline: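 Cells were transfected with reporter constructs under cis-regulatory promoters, then exposed to chemicals for 24 h. Reporter transcripts were quantified by fluorescence after RT-PCR and capillary electrophoresis; activity was fitted in both directions against DMSO.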
# [16] = target: Transcription factor Sp1 (Homo sapiens) (UniProt P08047); assay: ATG_Sp1_CIS: Attagene CIS-FACTORIAL HepG2 Assay for human Specificity Protein 1 (Sp1) (AID 2282961); conditions: HepG2 Sp1 cis-reporter transcription, actives raise or lower the signal
# Outline: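 Measures mRNA induction of an Sp1-linked reporter in HepG2 cells 24 h post-dosing. Multiplexed reporters read by RT-PCR and capillary electrophoresis; DMSO serves as negative control and baseline.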
# [17] = ATG_SREBP_CIS: Attagene CIS-FACTORIAL HepG2 Assay for human Sterol Regulatory Element Binding (SREBP) (AID 2282962); conditions: HepG2 Attagene cis-factorial SREBP reporter, mRNA; actives raise or lower the signal
# Outline: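 In this cis-format assay, HepG2 liver cells express reporters controlled by promoter elements responsive to native transcription factors. Exposure lasts 24 h; reporter mRNA fluorescence from capillary electrophoresis gives the signal, fitted bidirectionally against DMSO.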
# [18] = target: Signal transducer and activator of transcription 3 (Homo sapiens) (UniProt P40763); assay: ATG_STAT3_CIS: Attagene CIS-FACTORIAL HepG2 Assay for human Signal Transducer and Activator of Transcription 3 (STAT3) (AID 2282963); conditions: HepG2, Attagene cis-factorial STAT3 reporter transcription; actives raise or lower the signal
# Outline: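 Fluorescence intensity of 6-FAM-labelled reporter fragments, separated by capillary electrophoresis after RT-PCR, gave the signal. Cells were HepG2 transfected with cis-element reporter units and treated 24 h; fitting was bidirectional relative to DMSO.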
# [19] = ATG_TA_CIS: Attagene CIS-FACTORIAL HepG2 Assay for human TA Basal Promoter (AID 2282964); conditions: HepG2 Attagene CIS-factorial TA basal promoter reporter; actives raise or lower the signal
# Outline: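 Background internal-marker endpoint from a 52-component HepG2 cis-reporter panel. Cells treated 24 h; reporter transcripts quantified via RT-PCR and CE fluorescence against DMSO baseline.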
# [20] = ATG_TCF_b_cat_CIS: Attagene CIS-FACTORIAL HepG2 Assay for human T-Cell-Factor with beta-catenin (TCF/b-cat) (AID 2282965); conditions: HepG2 TCF/beta-catenin cis-reporter transcription, actives raise or lower the signal
# Outline: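 Cells of the HepG2 line carry transiently transfected reporter units whose promoters respond to endogenous factors. Twenty-four hours post-dosing, reporter mRNA induction is measured by fluorescent RT-PCR and capillary electrophoresis, with DMSO as baseline.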
# Chain of Signal transducer and activator of transcription 3 (Homo sapiens) (P40763 whole entry, looked up, the tested form may be a part): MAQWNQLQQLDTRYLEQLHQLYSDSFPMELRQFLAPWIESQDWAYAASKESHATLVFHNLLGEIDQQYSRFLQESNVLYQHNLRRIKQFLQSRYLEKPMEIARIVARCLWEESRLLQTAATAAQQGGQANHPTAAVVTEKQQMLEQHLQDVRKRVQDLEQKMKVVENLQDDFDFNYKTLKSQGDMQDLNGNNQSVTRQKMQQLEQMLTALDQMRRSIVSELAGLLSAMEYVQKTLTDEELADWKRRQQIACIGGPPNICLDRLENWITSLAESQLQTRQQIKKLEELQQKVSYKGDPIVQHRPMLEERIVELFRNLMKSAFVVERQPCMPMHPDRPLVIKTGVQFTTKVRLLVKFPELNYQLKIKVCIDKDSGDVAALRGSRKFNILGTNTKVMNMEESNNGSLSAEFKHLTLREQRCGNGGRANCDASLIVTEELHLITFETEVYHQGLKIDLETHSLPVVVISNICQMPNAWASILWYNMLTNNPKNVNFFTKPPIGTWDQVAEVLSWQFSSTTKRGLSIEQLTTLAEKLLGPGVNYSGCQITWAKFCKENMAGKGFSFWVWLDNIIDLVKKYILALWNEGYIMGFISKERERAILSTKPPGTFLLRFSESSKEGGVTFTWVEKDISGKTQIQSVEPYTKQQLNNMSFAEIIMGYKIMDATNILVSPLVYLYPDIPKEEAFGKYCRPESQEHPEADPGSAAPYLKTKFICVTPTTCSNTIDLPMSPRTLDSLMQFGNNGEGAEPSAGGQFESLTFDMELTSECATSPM
# Chain of Hypoxia-inducible factor 1-alpha (Homo sapiens) (Q16665 whole entry, looked up): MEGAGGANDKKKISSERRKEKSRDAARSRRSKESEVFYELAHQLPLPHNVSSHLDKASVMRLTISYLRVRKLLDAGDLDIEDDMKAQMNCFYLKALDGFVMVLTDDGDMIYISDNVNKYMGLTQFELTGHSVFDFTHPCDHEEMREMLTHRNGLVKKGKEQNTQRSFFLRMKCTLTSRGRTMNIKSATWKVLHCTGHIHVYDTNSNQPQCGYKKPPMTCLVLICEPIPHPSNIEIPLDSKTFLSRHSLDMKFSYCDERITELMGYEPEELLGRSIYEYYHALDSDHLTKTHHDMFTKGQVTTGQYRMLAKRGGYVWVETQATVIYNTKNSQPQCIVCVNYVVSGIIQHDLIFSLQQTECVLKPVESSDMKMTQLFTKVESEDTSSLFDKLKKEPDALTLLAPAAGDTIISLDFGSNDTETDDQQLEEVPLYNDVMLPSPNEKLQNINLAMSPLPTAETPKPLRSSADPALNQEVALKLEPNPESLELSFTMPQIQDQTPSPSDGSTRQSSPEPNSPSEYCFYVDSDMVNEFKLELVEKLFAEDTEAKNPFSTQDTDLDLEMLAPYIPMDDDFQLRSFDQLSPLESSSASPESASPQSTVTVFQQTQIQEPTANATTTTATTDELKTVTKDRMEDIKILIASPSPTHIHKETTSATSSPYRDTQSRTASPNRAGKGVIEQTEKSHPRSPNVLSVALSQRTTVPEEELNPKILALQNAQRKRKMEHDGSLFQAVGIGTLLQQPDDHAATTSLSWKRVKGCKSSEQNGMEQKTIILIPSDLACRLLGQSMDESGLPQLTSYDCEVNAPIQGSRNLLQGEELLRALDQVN
# Chain of Hepatocyte nuclear factor 6 (Homo sapiens) (Q9UBC0 whole entry, looked up, the tested form may be a part): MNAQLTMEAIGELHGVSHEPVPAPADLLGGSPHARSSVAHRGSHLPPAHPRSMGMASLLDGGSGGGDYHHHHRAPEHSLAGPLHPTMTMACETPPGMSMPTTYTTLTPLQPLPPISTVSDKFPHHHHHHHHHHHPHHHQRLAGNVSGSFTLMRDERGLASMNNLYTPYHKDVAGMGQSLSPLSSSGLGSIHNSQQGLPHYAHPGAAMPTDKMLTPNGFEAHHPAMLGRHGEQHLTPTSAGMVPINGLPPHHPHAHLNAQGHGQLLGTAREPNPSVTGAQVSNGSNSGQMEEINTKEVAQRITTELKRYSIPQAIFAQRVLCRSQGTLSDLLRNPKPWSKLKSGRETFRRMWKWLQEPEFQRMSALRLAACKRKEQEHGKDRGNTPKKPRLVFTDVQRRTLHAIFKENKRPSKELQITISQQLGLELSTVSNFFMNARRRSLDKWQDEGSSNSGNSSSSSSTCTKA
# Chain of Heat shock factor protein 1 (Homo sapiens) (Q00613 whole entry, looked up): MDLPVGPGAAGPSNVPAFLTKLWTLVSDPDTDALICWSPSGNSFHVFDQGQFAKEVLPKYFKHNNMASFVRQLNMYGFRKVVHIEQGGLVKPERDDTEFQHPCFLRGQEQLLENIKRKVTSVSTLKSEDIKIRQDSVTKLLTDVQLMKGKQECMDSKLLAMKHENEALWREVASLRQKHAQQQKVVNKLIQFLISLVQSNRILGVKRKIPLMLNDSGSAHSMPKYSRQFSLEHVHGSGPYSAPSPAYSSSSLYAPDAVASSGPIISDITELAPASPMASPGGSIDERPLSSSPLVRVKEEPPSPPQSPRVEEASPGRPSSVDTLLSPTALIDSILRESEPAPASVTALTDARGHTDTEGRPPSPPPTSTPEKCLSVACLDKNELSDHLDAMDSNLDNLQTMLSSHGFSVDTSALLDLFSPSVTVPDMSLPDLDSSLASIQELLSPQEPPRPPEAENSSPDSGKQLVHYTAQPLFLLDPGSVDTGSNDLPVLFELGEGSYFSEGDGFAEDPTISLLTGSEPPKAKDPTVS
# Chain of Transcription factor Sp1 (Homo sapiens) (P08047 whole entry, looked up): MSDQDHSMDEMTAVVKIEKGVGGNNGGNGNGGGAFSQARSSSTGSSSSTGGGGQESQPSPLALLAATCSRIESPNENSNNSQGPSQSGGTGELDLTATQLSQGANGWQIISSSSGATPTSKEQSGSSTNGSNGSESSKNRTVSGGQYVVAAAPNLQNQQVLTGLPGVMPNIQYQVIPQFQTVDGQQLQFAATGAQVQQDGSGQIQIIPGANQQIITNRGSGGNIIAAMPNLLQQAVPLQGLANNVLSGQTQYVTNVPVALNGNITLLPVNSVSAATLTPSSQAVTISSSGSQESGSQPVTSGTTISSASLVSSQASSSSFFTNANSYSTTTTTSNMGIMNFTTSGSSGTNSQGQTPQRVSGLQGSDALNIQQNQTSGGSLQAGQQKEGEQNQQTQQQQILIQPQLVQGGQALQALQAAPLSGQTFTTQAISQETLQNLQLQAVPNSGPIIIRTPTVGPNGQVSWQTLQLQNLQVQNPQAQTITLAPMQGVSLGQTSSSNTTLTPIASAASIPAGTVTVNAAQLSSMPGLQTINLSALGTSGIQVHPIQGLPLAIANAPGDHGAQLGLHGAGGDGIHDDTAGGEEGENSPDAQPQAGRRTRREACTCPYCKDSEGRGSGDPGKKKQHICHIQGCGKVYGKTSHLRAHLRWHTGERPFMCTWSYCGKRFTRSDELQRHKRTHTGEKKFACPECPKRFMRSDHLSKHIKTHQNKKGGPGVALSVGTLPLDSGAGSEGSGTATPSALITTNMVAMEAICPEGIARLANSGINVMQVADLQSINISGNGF
# Chain of Bile acid receptor (Homo sapiens) (Q96RI1 whole entry, looked up): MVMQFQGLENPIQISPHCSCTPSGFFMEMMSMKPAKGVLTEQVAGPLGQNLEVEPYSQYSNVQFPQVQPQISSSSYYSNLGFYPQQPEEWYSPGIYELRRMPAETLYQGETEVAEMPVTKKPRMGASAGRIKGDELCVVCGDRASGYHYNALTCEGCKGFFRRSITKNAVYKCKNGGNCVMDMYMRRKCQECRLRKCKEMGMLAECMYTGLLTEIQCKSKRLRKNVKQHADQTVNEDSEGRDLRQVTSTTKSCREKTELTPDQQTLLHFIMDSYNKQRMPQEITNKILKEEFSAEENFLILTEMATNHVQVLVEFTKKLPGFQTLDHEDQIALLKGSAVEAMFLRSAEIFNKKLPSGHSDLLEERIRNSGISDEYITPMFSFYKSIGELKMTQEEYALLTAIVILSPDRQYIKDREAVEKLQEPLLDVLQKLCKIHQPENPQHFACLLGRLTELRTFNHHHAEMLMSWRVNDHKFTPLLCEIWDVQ
# Chain of Paired box protein Pax-6 (Homo sapiens) (P26367 whole entry, looked up): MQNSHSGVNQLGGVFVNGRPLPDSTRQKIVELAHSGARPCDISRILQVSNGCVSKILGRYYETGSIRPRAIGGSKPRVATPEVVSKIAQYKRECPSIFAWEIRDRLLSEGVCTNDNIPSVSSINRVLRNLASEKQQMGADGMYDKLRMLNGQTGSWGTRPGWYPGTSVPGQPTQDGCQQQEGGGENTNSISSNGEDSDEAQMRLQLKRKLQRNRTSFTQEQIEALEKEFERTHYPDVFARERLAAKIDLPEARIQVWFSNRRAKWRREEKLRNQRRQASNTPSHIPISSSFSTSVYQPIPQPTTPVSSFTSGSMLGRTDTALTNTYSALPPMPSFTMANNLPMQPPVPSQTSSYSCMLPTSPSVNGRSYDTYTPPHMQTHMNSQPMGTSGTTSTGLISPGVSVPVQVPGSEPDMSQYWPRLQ
structure (smiles),measurement,setting,value
CCc1cccc(CC)c1N(COC)C(=O)CCl,outcome,[1],inactive
same,outcome,[2],inactive
same,outcome,[3],inactive
same,outcome,[4],inactive
same,outcome,[5],inactive
same,outcome,[6],inactive
same,outcome,[7],inactive
same,outcome,[8],inactive
same,outcome,[9],inactive
same,outcome,[10],inactive
same,outcome,[11],inactive
same,AC50,[12],1.15 µM (active)
same,outcome,[13],inactive
same,outcome,[14],inactive
same,outcome,[15],inactive
same,AC50,[16],7.75 µM (active)
same,outcome,[17],inactive
same,outcome,[18],inactive
same,outcome,[19],inactive
COc1cccc(C(=O)NN(C(=O)c2cc(C)cc(C)c2)C(C)(C)C)c1C,outcome,[1],inactive
same,outcome,[3],inactive
same,outcome,[4],inactive
same,outcome,[5],inactive
same,outcome,[6],inactive
same,outcome,[7],inactive
same,outcome,[8],inactive
same,outcome,[9],inactive
same,AC50,[10],3.46 µM (active)
same,outcome,[11],inactive
same,AC50,[12],0.526 µM (active)
same,outcome,[13],inactive
same,outcome,[14],inactive
same,outcome,[15],inactive
same,outcome,[16],inactive
same,outcome,[17],inactive
same,outcome,[18],inactive
same,outcome,[19],inactive
Cc1ccn2nc(S(=O)(=O)Nc3c(F)cccc3F)nc2n1,outcome,[1],inactive
same,outcome,[3],inactive
same,outcome,[4],inactive
same,outcome,[5],inactive
same,outcome,[6],inactive
same,outcome,[7],inactive
same,outcome,[8],inactive
same,outcome,[9],inactive
same,outcome,[10],inactive
same,outcome,[11],inactive
same,AC50,[12],9.86 µM (active)
same,outcome,[13],inactive
same,outcome,[14],inactive
same,outcome,[15],inactive
same,outcome,[16],inactive
same,outcome,[17],inactive
same,outcome,[18],inactive
same,outcome,[19],inactive
same,outcome,[20],inactive
COc1ccc(C(=CC(=O)N2CCOCC2)c2ccc(Cl)cc2)cc1OC,outcome,[1],inactive
same,outcome,[2],inactive
same,outcome,[3],inactive
same,outcome,[4],inactive
same,outcome,[5],inactive
same,outcome,[7],inactive
same,outcome,[8],inactive
same,AC50,[9],30.7 µM (active)
same,AC50,[10],24.9 µM (active)
same,outcome,[11],inactive
same,AC50,[12],5.15 µM (active)
same,AC50,[13],21.8 µM (active)
same,AC50,[14],5.72 µM (active)
same,outcome,[15],inactive
same,outcome,[16],inactive
same,outcome,[17],inactive
same,outcome,[18],inactive
same,outcome,[19],inactive
same,outcome,[20],inactive
CCCSP(=O)(OCC)SCCC,outcome,[1],inactive
same,outcome,[2],inactive
same,outcome,[3],inactive
same,outcome,[4],inactive
same,outcome,[5],inactive
same,outcome,[7],inactive
same,outcome,[8],inactive
same,outcome,[9],inactive
same,outcome,[10],inactive
same,outcome,[11],inactive
same,AC50,[12],15.2 µM (active)
same,outcome,[14],inactive
same,outcome,[15],inactive
same,outcome,[16],inactive
same,outcome,[17],inactive
same,outcome,[18],inactive
same,outcome,[19],inactive
same,outcome,[20],inactive
